Measured values: PubChem BioAssay (Tox21)
Results filed as inconclusive are left out. Active and inactive are the calls of the source. Unless noted, the call rests on the fitted dose curve; in most records, active means well fitted curve in the direction sought with a large enough effect in the repeat runs; inconclusive means weak or mixed curves; inactive means no such curve, though single readings can be large; an effect the other way counts as inactive or inconclusive.

Assays:
[1] = qHTS assay to test for compound auto fluorescence at 535 nm (green) in HEK293 cells (AID 720680)
[2] = qHTS assay to test for compound auto fluorescence at 460 nm (blue) in HEK293 cell free culture (AID 720681)
Procedure, shortened: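 Compounds were added to cell-free DMEM with 10% FBS and fluorescence read directly. The blue channel used 405 nm excitation and 460 nm emission, with triamterene as the reference fluorophore.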

[3] = qHTS assay to test for compound auto fluorescence at 535 nm (green) in HEK293 cell free culture (AID 720682)
Procedure, shortened: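 Steps: dispense DMEM/10% FBS into empty wells; pin in compound or DMSO; measure fluorescence at 485/535 nm. Values are fluorescein equivalents.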

[4] = qHTS assay to test for compound auto fluorescence at 590 nm (red) in HEK293 cell free culture (AID 720683)
Procedure, shortened: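 Cell-free wells of DMEM with 10% FBS received compound, and intrinsic fluorescence was read at excitation/emission 540/590 nm. Values expressed as equivalence to Rose Bengal sodium.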

[5] = qHTS assay to test for compound auto fluorescence at 590 nm (red) in HepG2 cell free culture (AID 720684)
Procedure, shortened: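 Compound was pinned into wells holding MEM with 10% FBS and no cells, and red fluorescence was read at Ex/Em 540/590 nm. Signal is expressed as auto fluorescence equivalency relative to Rose Bengal sodium.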

[6] = qHTS assay to test for compound auto fluorescence at 535 nm (green) in HepG2 cell free culture (AID 720686)
[7] = qHTS assay to test for compound auto fluorescence at 460 nm (blue) in HepG2 cells (AID 720687)
Procedure, shortened: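 HepG2 cells in MEM with 10% FBS, attached overnight at 37 C, were exposed to compound or DMSO for 1 hr at 37 C, 5% CO2. Blue fluorescence was read at 405/460 nm, with triamterene as reference fluorophore.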

[8] = biological target: Glucocorticoid receptor (Homo sapiens) (UniProt P04150); assay: qHTS assay to identify small molecule agonists of the glucocorticoid receptor (GR) signaling pathway (AID 720691; active means well fitted activation curve with a large enough effect in the signal ratio in the repeat runs, not every such curve was filed as active; the % refers to the signal ratio)
Procedure, shortened: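 Reporter read-out: fluorescence intensity following 2 h room-temperature LiveBLAzer B/G FRET substrate loading. Prior step: GR-bla HeLa cells held 4 h, then treated 18 h at 37 C.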

[9] = biological target: Glucocorticoid receptor (Homo sapiens) (UniProt P04150); assay: qHTS assay to identify small molecule antagonists of the glucocorticoid receptor (GR) signaling pathway (AID 720692; active means well fitted inhibition curve with a large enough effect in the signal ratio in the repeat runs, not every such curve was filed as active; the % refers to the signal ratio)
Procedure, shortened: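 Dexamethasone (5 nM final) stimulated a stably integrated GRE-beta-lactamase reporter in HeLa cells during 18 h co-incubation with compounds; signal was quantified as fluorescence intensity of B/G FRET substrate after 2 h.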

[10] = qHTS assay to identify small molecule antagonists of the glucocorticoid receptor (GR) signaling pathway - cell viability counter screen (AID 720693); further: nearly all actives have a fitted effect of over 55% in size
[11] = qHTS assay for identifying genotoxic compounds that show differential cytotoxicity against isogenic chicken DT40 cell lines with known DNA damage response pathways - wild type cell line (AID 743012); further: nearly all actives have a fitted effect of over 60% in size
Procedure, shortened: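 Using parental DT40 (300 cells/well), compounds delivered in DMSO incubate 40 h at 37 C/5% CO2. CellTiter-Glo reagent then stands 30 min at room temperature, and luminescence gives cell viability.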

[12] = qHTS assay for identifying genotoxic compounds that show differential cytotoxicity against isogenic chicken DT40 cell lines with known DNA damage response pathways - Rad54/Ku70 mutant cell line (AID 743015); further: nearly all actives have a fitted effect of over 60% in size
[13] = qHTS assay to identify small molecule antagonists of the androgen receptor (AR) signaling pathway - cell viability counter screen (AID 743033; further: nearly all actives have a fitted effect of over 45% in size)
[14] = qHTS assay to identify small molecule antagonists of the androgen receptor (AR) signaling pathway using the MDA cell line - cell viability counter screen (AID 743041; further: nearly all actives have a fitted effect of over 45% in size)
Procedure, shortened: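 MDA-kb2 AR-luc cells (MMTV-luciferase, AR/GR responsive) treated with compounds plus R1881 agonist for 16 h at 37C. CellTiter-Fluor added at 15.5 h; fluorescence read after 30 min in the same wells.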

[15] = qHTS assay for identifying genotoxic compounds that show differential cytotoxicity against isogenic chicken DT40 cell lines with known DNA damage response pathways - Rev3 mutant cell line (AID 743014); further: nearly all actives have a fitted effect of over 55% in size
[16] = qHTS assay to test for compound auto fluorescence at 460 nm (blue) in HepG2 cell free culture (AID 720685)
Procedure, shortened: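 Compound (23 nL) or DMSO pinned into cell-free MEM with 10% FBS; blue fluorescence read at 405/460 nm excitation/emission, expressed as auto-fluorescence equivalency to triamterene.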

[17] = biological target: Androgen receptor (Homo sapiens) (UniProt P10275); assay: qHTS assay to identify small molecule antagonists of the androgen receptor (AR) signaling pathway (AID 743035; active means well fitted inhibition curve with a large enough effect in the signal ratio in the repeat runs, not every such curve was filed as active; the % refers to the signal ratio)
Procedure, shortened: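 Using qHTS, AR-UAS-bla GripTite HEK293 cells received compound, then R1881, and were cultured 16 h at 37C/5% CO2 before a 2 h room-temperature LiveBLAzer B/G FRET substrate step and fluorescence measurement.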

[18] = biological target: Androgen receptor (Homo sapiens) (UniProt P10275); assay: qHTS assay to identify small molecule agonists of the androgen receptor (AR) signaling pathway (AID 743036; active means well fitted activation curve with a large enough effect in the signal ratio in the repeat runs, with a control signal flat, not every such curve was filed as active; the % refers to the signal ratio)
Procedure, shortened: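 Reporter line: GeneBLAzer AR-UAS-bla-GripTite (HEK293). Steps: plate cells, 4 h rest, add compounds, 16 h at 37C, add LiveBLAzer B/G substrate, 2 h at RT, read fluorescence.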

[19] = biological target: Androgen receptor (Homo sapiens) (UniProt P10275); assay: qHTS assay to identify small molecule agonists of the androgen receptor (AR) signaling pathway using the MDA cell line (AID 743040; further: nearly all actives have a fitted effect of over 20% in size)
Procedure, shortened: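 MDA-kb2 breast carcinoma cells carrying MMTV-luciferase (responsive to AR and GR), plated 5 h then treated 16 h with compounds at 37C, 0% CO2. Read-out was ONE-Glo luminescence after 30 min at room temperature.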

[20] = biological target: Androgen receptor (Homo sapiens) (UniProt P10275); assay: qHTS assay to identify small molecule antagonists of the androgen receptor (AR) signaling pathway using the MDA cell line (AID 743042; further: nearly all actives have a fitted effect of over 55% in size)
Procedure, shortened: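 MDA-kb2 breast carcinoma cells carrying MMTV-luciferase (AR/GR responsive) were co-treated with compounds and the agonist R1881 for 16 h at 37C. Inhibition read as ONE-Glo luminescence; CellTiter-Fluor fluorescence measured in parallel for cytotoxicity.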

Measured: Potency

Chain of Glucocorticoid receptor (Homo sapiens) (P04150 whole entry, looked up): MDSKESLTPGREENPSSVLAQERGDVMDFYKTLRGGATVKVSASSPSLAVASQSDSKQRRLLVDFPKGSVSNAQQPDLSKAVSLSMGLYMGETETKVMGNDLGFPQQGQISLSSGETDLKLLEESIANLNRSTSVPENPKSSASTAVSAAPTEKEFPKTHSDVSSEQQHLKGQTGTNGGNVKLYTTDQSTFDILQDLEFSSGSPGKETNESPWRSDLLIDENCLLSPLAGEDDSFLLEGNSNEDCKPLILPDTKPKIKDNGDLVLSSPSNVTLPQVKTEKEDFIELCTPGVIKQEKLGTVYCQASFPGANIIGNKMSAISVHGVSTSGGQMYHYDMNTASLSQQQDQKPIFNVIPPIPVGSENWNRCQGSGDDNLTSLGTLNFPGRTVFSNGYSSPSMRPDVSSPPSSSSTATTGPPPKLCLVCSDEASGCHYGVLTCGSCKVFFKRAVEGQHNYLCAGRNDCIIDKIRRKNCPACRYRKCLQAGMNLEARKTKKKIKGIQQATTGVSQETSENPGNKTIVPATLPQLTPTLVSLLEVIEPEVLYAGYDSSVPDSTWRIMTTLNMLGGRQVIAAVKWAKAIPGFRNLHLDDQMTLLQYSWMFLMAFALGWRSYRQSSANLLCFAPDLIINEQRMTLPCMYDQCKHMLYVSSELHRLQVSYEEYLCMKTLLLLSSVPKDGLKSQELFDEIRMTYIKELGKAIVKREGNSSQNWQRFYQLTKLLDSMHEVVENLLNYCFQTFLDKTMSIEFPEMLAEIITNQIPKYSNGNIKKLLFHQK
Chain of Androgen receptor (Homo sapiens) (P10275 whole entry, looked up): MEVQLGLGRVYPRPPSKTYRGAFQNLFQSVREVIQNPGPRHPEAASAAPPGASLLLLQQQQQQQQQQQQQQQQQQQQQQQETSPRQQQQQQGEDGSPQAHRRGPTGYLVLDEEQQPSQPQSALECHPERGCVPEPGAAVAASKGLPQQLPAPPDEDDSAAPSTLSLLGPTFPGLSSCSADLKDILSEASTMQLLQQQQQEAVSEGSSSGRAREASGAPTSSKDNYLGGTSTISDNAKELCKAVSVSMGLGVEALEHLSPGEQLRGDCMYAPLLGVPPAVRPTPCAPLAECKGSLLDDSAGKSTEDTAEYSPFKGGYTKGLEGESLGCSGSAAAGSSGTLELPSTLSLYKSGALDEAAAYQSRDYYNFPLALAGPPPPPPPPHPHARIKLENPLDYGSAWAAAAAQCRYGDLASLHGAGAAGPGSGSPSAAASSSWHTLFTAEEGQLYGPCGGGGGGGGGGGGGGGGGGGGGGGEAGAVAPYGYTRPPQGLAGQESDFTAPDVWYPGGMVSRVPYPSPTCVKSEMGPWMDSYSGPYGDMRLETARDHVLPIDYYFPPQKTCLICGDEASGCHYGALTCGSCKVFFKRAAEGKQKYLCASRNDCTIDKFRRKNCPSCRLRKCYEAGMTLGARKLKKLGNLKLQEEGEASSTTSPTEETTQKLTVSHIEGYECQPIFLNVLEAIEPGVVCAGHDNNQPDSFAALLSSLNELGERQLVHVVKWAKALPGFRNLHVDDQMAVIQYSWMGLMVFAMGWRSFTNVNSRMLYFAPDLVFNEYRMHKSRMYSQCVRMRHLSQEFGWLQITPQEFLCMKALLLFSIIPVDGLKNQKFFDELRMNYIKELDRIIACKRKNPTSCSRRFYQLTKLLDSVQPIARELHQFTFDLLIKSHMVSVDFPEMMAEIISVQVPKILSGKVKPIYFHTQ

CC/C=C\CCOC(=O)c1ccccc1O
not listed: [15] | [16] | [17] | [18] | [19] | [20]
inactive: all other assays above

C=C(C)[C@@H]1CC=C(C)C(=O)C1
not listed: [11] | [16] | [17] | [18] | [19] | [20]
inactive: all other assays above

OCCN1CCOCC1
inactive: [1] | [2] | [3] | [4] | [5] | [16] | [7] | [15] | [12] | [13] | [14]

CCCCCCC1(C)CCC(=O)O1 (centres undefined)
inactive: [1] | [2] | [3] | [4] | [5] | [16] | [7] | [10] | [15] | [13] | [14]

O=C(NCN1CCOCC1)c1cnccn1
not listed: [10] | [16]
inactive: all other assays above

CSc1cnccn1
not listed: [8] | [9] | [16] | [17] | [18] | [19] | [20]
inactive: all other assays above

COC(=O)c1cc(Cl)cc(Cl)c1
not listed: [6] | [16] | [18]
inactive: all other assays above

Fc1ccccc1
not listed: [16] | [17] | [18] | [19] | [20]
inactive: all other assays above

CC(=O)OC(C)=O
not listed: [9] | [10] | [16] | [17] | [18] | [19] | [20]
inactive: all other assays above

C=C(C)C1CC=C(C)C(=O)C1 (centres undefined)
not listed: [6] | [16] | [17] | [18] | [19] | [20]
inactive: all other assays above

C/C=C(\C)C(=O)OCCc1ccccc1
not listed: [15] | [16] | [17] | [18] | [19] | [20]
inactive: all other assays above

CC(=O)O[C@H]1C[C@@H]2CC[C@@]1(C)C2(C)C
not listed: [3]
inactive: all other assays above

O=C(O)[C@H](O)c1ccccc1
not listed: [8] | [9] | [15] | [16] | [17] | [18] | [19] | [20]
inactive: all other assays above

OCC(O)CN1CCN(c2ccccc2)CC1 (centres undefined)
not listed: [6] | [10] | [11] | [16] | [17] | [18] | [19] | [20]
inactive: all other assays above

CC(C)[C@H]1CC[C@H](C)C[C@@H]1O
not listed: [8] | [9] | [16]
inactive: all other assays above

CCO
not listed: [6] | [9] | [16] | [18]
inactive: all other assays above

CC1c2ccccc2CN1NC(=O)c1ccc(Cl)c(S(N)(=O)=O)c1 (centres undefined)
not listed: [3] | [16] | [17] | [18] | [19] | [20]
inactive: all other assays above

O=C=NCC1CCCC(CN=C=O)C1 (centres undefined)
not listed: [3] | [8] | [9] | [17] | [18] | [19] | [20]
inactive: all other assays above

C=CC(=O)CCCCC
not listed: [3] | [8] | [9] | [10] | [17] | [18] | [19] | [20]
inactive: all other assays above
